Tb PGK inh – blocks T. brucei phosphoglycerate kinase | P07378 | PGK/GAPDH coupled, Kinase-Glo luminescence, 60 min | Potency, µM (doses to about 57.5 µM), for the others: at the top dose activity change, negative = inhibition, most hits filed as inhibitors | 380,000 tested, 0.043% active; also: potency is read from the fitted curve at half-maximal effect; % is scaled to controls: 0 for no effect and ±100 for the full control effect; nearly all actives have a fitted effect of over 60% in size
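Recombinant glycosomal PGK reaction used 1,3-bisphosphoglycerate generated in-well by GAPDH (100nM final) in 100mM TEA pH 7.6, 5mM MgCl2, 0.01% Tween-20. After 60 minutes at room temperature, ATP was read by Kinase-Glo Plus luminescence end-point.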
mIDH1 inhibitor – inhibitors of human mutant IDH1 R132H. Potency, µM (top dose mostly 76.6 µM), inactives show at the highest dose activity change, negative = inhibition, usual class: inhibitors. AID 602179. 390,000 tested, 0.093% active. IDH1-R132H enzyme, NADPH consumption, diaphorase/resazurin fluorescence; also: potency is read from the fitted curve at half-maximal effect; % is scaled to controls: 0 for no effect and ±100 for the full control effect; nearly all actives have a fitted effect of over 65% in size
Target sequence (O75874 whole entry R132H, stated change not applied): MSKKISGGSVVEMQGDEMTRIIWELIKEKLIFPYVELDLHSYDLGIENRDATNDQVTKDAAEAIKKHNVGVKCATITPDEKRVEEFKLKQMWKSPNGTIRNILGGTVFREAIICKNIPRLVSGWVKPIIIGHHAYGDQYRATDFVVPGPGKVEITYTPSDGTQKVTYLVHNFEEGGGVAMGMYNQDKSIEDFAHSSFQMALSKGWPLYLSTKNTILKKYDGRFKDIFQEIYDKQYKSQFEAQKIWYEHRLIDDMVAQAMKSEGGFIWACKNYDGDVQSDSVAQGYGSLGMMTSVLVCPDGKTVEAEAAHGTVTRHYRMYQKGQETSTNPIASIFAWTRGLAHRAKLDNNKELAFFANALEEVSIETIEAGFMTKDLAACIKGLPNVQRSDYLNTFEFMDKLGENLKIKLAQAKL
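IDH1-R132H (0.5 ug/mL dispensed) in pH 7.5 Tris buffer was preincubated 30 min with compound, then given a substrate mix of 0.016 mM NADPH and 2 mM alpha-KG for 80 min at room temperature; remaining NADPH was read by diaphorase/resazurin fluorescence.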
GLS inh – inhibitors of human glutaminase (GLS); O94925; GLS enzymatic activity, qHTS titration; 410,000 tested, 0.21% active; Potency, µM (titrated, usually from 45.5 µM), without a hit: top-dose activity change, negative = inhibition, most hits filed as inhibitors; AID 624170; also: potency is read from the fitted curve at half-maximal effect; % is scaled to controls: 0 for no effect and ±100 for the full control effect
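Read-out is an Amplex red fluorescence increase coupled through glutamate oxidase and HRP, measured before and after 30 min room-temperature incubation. hKGA is in 45 mM KH2PO4 (pH 8.2) with 0.02% Tween-20; glutamine added as 1mM solution.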
Pin1 inhibitor – inhibitors of human Pin1 | Pin1 FP peptide displacement, HiFluor488, 10 min | Potency, µM (highest dose often 115 µM), inactives show at the top dose activity, negative = inhibition, most hits filed as inhibitors | 390,000 tested, 0.009% active | AID 504891; active = well fitted inhibition curve with a large enough effect in the polarisation, with a control signal flat, not every such curve was filed as active; inconclusive = small, poorly fitted or top-dose-only effect, or effect the other way, or a change in a side signal; inactive = no such curve, though single readings can be large or run the other way; the % refers to the polarisation; also: potency is read from the fitted curve at half-maximal effect; % is scaled to controls: 0 for no effect and ±100 for the full control effect
Target sequence (Q13526 whole entry, looked up): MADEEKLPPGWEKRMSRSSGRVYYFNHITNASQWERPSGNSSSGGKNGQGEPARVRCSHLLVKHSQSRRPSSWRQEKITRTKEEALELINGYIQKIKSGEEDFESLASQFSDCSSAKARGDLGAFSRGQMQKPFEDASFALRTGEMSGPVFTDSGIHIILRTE
IDH1 autofl – autofluorescence interference, mutant IDH1 hit counter-screen; shares compounds with mIDH1 inhibitor; Resorufin detection reagent fluorescence interference, cell-free; inhibition of signal, % at 51.2 µM; 750 tested, under 10 active; AID 623980;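 also: 0% = wells with normal resorufin and full inhibition = wells lacking resorufin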
WT IDH1 inh – wild-type IDH1 (human) inhibition counterscreen. Potency, µM (top dose mostly 115 µM), for inactives: top-dose activity change, negative = inhibition, actives largely listed as inhibitors. shares compounds with mIDH1 inhibitor. WT IDH1 enzyme, NADPH diaphorase/resazurin fluorescence. 750 tested, 9% active;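 also: potency is read from the fitted curve at half-maximal effect; 0% = full WT IDH1 enzyme control and full inhibition = no enzyme wells; nearly all actives have a fitted effect of over 55% in size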
Target sequence (O75874 whole entry, looked up): as the sequence (O75874 whole entry R132H, stated change not applied) above, with H132R counted along it
mIDH1 confirm – mutant IDH1 (human) inhibition, confirmed; IDH1 R132H enzyme, NADPH diaphorase/resazurin fluorescence; shares compounds with mIDH1 inhibitor; 750 tested, 83% active; Potency, µM (series often up to 76.6 µM), inactives show at the highest dose activity change, negative = inhibition, usual class: inhibitors; also: potency is read from the fitted curve at half-maximal effect; nearly all actives have a fitted effect of over 50% in size
The depositor's hits bear a star. Hits are enriched below; roughly 0.33% of the tested compounds scored in any of these assays. Unless noted, calls follow the shape of the dose curve; as a rule, active = well fitted curve in the direction sought with a large enough effect; inconclusive = small, poorly fitted or top-dose-only effect, or another doubt; inactive = no such curve, though single readings can be large; an effect the other way counts as inactive or inconclusive.

`CCOC(=O)c1ccc(N2C(=O)c3n[nH]c(-c4ccco4)c3C2c2cccc(O)c2)cc1` (stereo not given) gave Tb PGK inh -3.0%, mIDH1 inhibitor inconclusive, GLS inh 14.2%, Pin1 inhibitor 34.7%, IDH1 autofl 0.2, WT IDH1 inh -10.6% and mIDH1 confirm 35.5µM*.
Cc1cc2c(s1)c1cnn(Cc3c(Cl)cccc3Br)c(=O)c1n2C was read as Pin1 inhibitor -0.9%.
For Cc1ccc(C(=O)N2CCc3ccccc32)o1 the results were Tb PGK inh -28.4%, mIDH1 inhibitor inconclusive, GLS inh 7.6%, Pin1 inhibitor -1.0%, IDH1 autofl 0.2, WT IDH1 inh 0.1% and mIDH1 confirm 2.7%.
Cc1ccc(C(C(=O)NC2CCCC2)N(Cc2ccc3c(c2)OCO3)C(=O)Cc2cccs2)cc1 (stereo not given) was read as Tb PGK inh 0.7%, mIDH1 inhibitor -5.3%, GLS inh 7.4% and Pin1 inhibitor 10.6%.
Screening CC(=O)c1ccc(N(C(=O)CNC(=O)c2ccco2)C(C(=O)NC2CCCC2)c2ccco2)cc1 (stereo not given) returned Tb PGK inh 0.7%, mIDH1 inhibitor -5.9%, GLS inh -4.3% and Pin1 inhibitor -0.1%.
For CO/N=C(\C(=O)N[C@@H]1C(=O)N2C(C(=O)O)=C(COC(C)=O)CS[C@@H]12)c1csc(N)n1 the results were GLS inh -11.6%.
`O=C(NC1CCCC1)C(c1ccsc1)N(C(=O)Cc1cccs1)c1ccccc1` (stereo not given) gave Tb PGK inh 2.3%, mIDH1 inhibitor inconclusive, GLS inh 3.4%, Pin1 inhibitor -4.0%, IDH1 autofl -3.7, WT IDH1 inh 7.1% and mIDH1 confirm 2.82µM*.
`O=C(NCc1ccco1)C(c1ccccc1)N(C(=O)Cc1cccs1)c1ccccc1` (stereo not given) gave Tb PGK inh -7.0%, mIDH1 inhibitor -16.0%, GLS inh 12.7% and Pin1 inhibitor 8.8%.
Screening O=C(c1ccc([N+](=O)[O-])o1)N1CCc2ccccc21 returned Tb PGK inh -6.7%, mIDH1 inhibitor 7.4%, GLS inh 2.8% and Pin1 inhibitor 8.3%.
Screening Cn1c2ccccc2c(=O)c2c(=O)n(-c3ccccc3)c(C3CCCCC3)nc21 returned Tb PGK inh 13.6%, mIDH1 inhibitor 11.7µM*, GLS inh -25.2%, Pin1 inhibitor 1.8%, IDH1 autofl -1.7, WT IDH1 inh 25.1µM* and mIDH1 confirm 4.47µM*.
`CCOC(=O)c1ccccc1NC(=O)c1cn(CC(C)C)c(=O)c2cc(OC)c(OC)cc12` gave Tb PGK inh 11.5%, mIDH1 inhibitor 44.7µM*, GLS inh -0.8%, Pin1 inhibitor 4.7%, IDH1 autofl -7.1, WT IDH1 inh 0.7% and mIDH1 confirm 14.1µM*.
`Cc1cc(NC(=O)CCC(=O)N(c2cccc(F)c2)C(C(=O)NC2CCCC2)c2ccc(C)o2)no1` (stereo not given) gave Tb PGK inh inactive, mIDH1 inhibitor inconclusive, GLS inh -8.6%, Pin1 inhibitor -1.7%, IDH1 autofl -1.3, WT IDH1 inh -4.3% and mIDH1 confirm 22.4µM*.
O=C(Nc1cccc(-c2nn3c(=O)cc(N4CCNCC4)nc3s2)c1)C1CCNCC1 was read as Pin1 inhibitor -5.7%.
For COc1ccc(N(C(=O)Cn2cnc3ccccc32)C(C(=O)NC2CCCCC2)c2ccccc2)cc1 (stereo not given) the results were Tb PGK inh inactive, mIDH1 inhibitor 9.27µM*, GLS inh -8.1%, Pin1 inhibitor 5.6%, IDH1 autofl 1.1, WT IDH1 inh -5.5% and mIDH1 confirm 2.82µM*.
NC(N)=NCCC[C@H](NC(=O)CNC(=O)c1ccccc1)C(=O)Nc1cc(C(F)(F)F)ccc1Cl was read as Pin1 inhibitor 3.0%.
Screening CO/N=C(/C(=O)N[C@@H]1C(=O)N2C(C(=O)O)=C(C[n+]3ccc(N)n3CCO)CS[C@H]12)c1csc(N)n1 returned GLS inh 9.1%.
Screening CC1CN(C(=O)c2ccc(NS(=O)(=O)c3ccc(C(C)(C)C)cc3)cc2)CC(C)O1 (stereo not given) returned Tb PGK inh -4.7%, mIDH1 inhibitor inconclusive, GLS inh 3.6%, Pin1 inhibitor 4.7%, IDH1 autofl -8.9, WT IDH1 inh 6.6% and mIDH1 confirm 35.5µM*.
Screening CSC1=NC(=O)/C(=C/c2ccc(SC)cc2)S1 returned Tb PGK inh -0.7%, mIDH1 inhibitor 35.5µM*, GLS inh -9.4%, Pin1 inhibitor 56.6%, IDH1 autofl -3.0, WT IDH1 inh 70.8µM* and mIDH1 confirm 39.8µM*.
For COc1ccc(N(C(=O)Cc2cccs2)C(C(=O)NC2CCCCC2)c2cccn2C)cc1 (stereo not given) the results were Tb PGK inh 4.7%, mIDH1 inhibitor inconclusive, GLS inh 12.6%, Pin1 inhibitor 5.1%, IDH1 autofl -3.5, WT IDH1 inh 14.6% and mIDH1 confirm 39.8µM*.
`CC(=O)c1cccc(N(C(=O)CS(=O)CC(=O)Nc2ccc(F)cc2)C(C(=O)NC2CCCCC2)c2ccc(C)o2)c1` (stereo not given) gave Tb PGK inh -6.9%, mIDH1 inhibitor inconclusive, GLS inh 8.2%, Pin1 inhibitor -5.8%, IDH1 autofl -0.5, WT IDH1 inh 1.4% and mIDH1 confirm 15.8µM*.
`Cn1cccc1C(C(=O)NC1CCCCC1)N(C(=O)Cc1cccs1)c1ccc2c(c1)OCO2` (stereo not given) gave Tb PGK inh -3.8%, mIDH1 inhibitor inconclusive, GLS inh 6.0%, Pin1 inhibitor -6.2%, IDH1 autofl 6.9, WT IDH1 inh 0.5% and mIDH1 confirm 11.2µM*.
Screening Clc1ccc(-c2csc(NNC3=NCCCCC3)n2)cc1 returned Tb PGK inh -8.5%, mIDH1 inhibitor inconclusive, GLS inh 20.4%, Pin1 inhibitor 1.8%, IDH1 autofl 0.3, WT IDH1 inh inconclusive and mIDH1 confirm 44.7µM*.
For Cc1ccccc1N(C(=O)Cc1c[nH]c2ccccc12)C(C(=O)NC1CCCCC1)c1ccco1 (stereo not given) the results were Tb PGK inh -5.7%, mIDH1 inhibitor inconclusive, GLS inh -0.3%, Pin1 inhibitor -6.9%, IDH1 autofl -0.8, WT IDH1 inh 0.4% and mIDH1 confirm 12.6µM*.
`COc1cc(Br)cc(/C=N/N(CCO)C2=NS(=O)(=O)c3ccccc32)c1OC` gave Tb PGK inh -10.3%, mIDH1 inhibitor 13.1µM*, GLS inh 13.9%, Pin1 inhibitor -9.1%, IDH1 autofl -6.8, WT IDH1 inh -0.4% and mIDH1 confirm 25.1µM*.
